# Test results taken from the supplement of paper PMC3484114.
# ± gives the standard deviation.
# Test system: OVCAR-3-derived ovarian cancer stem-like cells (spheroids)
# Assay: cell growth relative to untreated control; higher = more growth (less inhibition)
# Settings: 2.29 µM; 96 h
# In short: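 Percent growth was calculated against untreated wells once blanks were subtracted and Grubbs outliers removed. The cells were OVCAR-3 spheroid-derived stem-like cells, trypsinized and plated at 50,000 cells/mL in stem cell medium on ultra-low attachment 96-well plates for a 24 h preincubation. They were then exposed to compounds at 2.29 uM for 96 h at 37°C, 5% CO2, in 4 replicate wells, and viability was measured by TOX8 resazurin fluorescence (ex 560/em 590 nm) after 4 h.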
row,SMILES,cell growth [%]
1,N#CC(=S)Nc1ccc(Cl)c(Cl)c1,90.6 ± 12
2,C=C(Cl)C(Cl)(CBr)CCC(Br)C(C)(C)Cl (configuration not stated),70.7 ± 16
3,NC(=S)N/N=C/c1ccc(OC(=O)COc2ccccc2Cl)cn1,90.5 ± 27
4,C=C1C(=O)OC2CC1C(OC(C)=O)C/C(C)=C/CC/C(C)=C\CCC2(C)O (configuration not stated),48.5 ± 5.5
5,COc1ccc(C=CC(=O)Oc2cc(O)cc(O)c2)cc1,99.6 ± 16
6,CN1CCN(CN2C(=O)C3C4C=CC(C3C2=O)C2C3C(=O)N(CN5CCN(C)CC5)C(=O)C3C42)CC1 (configuration not stated),91.4 ± 32
7,CCCCCC(/C=C/[C@@H]1CC(=O)C[C@H]1O[Si](C)(C)C(C)(C)C)OCOCCOC (some centres not stated),110 ± 24
8,CN(C)CCOC1(Cc2ccc(F)cc2)CCC(C(C)(C)C)CC1 (configuration not stated),109 ± 34
9,CN/N=C(\C)C(CN1CCCCC1)C(C1=C(O)c2ccccc2OC1)c1ccccc1 (configuration not stated),94.9 ± 41
10,Cc1nc(Nc2ccc(Cl)c(Cl)c2)sc1C(/C=C/c1ccc2c(c1)OCO2)=N/Nc1ccc([N+](=O)[O-])cc1[N+](=O)[O-],101 ± 15
11,C=C(NC(=O)C(=C)NC(=O)c1csc(C2=N[C@@H]3c4csc(n4)C4NC(=O)c5csc(n5)C([C@](C)(O)[C@@H](C)O)NC(=O)[C@H]5CSC(=N5)/C(=C/C)NC(=O)C(C(C)O)NC(=O)c5csc(n5)C3(CC2)NC(=O)[C@H](C)NC(=O)C(=C)NC(=O)C(=C)NC(=O)C(C(C)C)N[C@@H]2C=Cc3c([C@@H](C)O)cc(nc3[C@H]2O)C(=O)OC4C)n1)C(N)=O (some centres not stated),56.7 ± 21
12,Cc1c2oc3c(C)ccc(C(=O)N[C@@H]4C(=O)N[C@H](C(C)C)C(=O)N5CCC[C@H]5C(=O)N(C)CC(=O)N(C)[C@@H](C(C)C)C(=O)O[C@@H]4C)c3nc-2c(C(=O)N[C@@H]2C(=O)N[C@H](C(C)C)C(=O)N3CCC[C@H]3C(=O)N(C)CC(=O)N(C)[C@@H](C(C)C)C(=O)O[C@@H]2C)c(N)c1=O,8.44 ± 3.9
